Experimental findings from PubChem BioAssay AID743269 (The Scripps Research Institute Molecular Screening Center, 2014) are described below.

Among all 370,000 compounds or so, about 2,400 (0.65%) were called active.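 How the source made its calls: active means inhibition above the screen-wide mean plus 3 SD (cut at about 13% in these data); inactive means the rest.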 The sample as a whole holds a higher share of actives than the screen did.

For the assay, the system named is HIV-1 integrase (with human LEDGF/p75). Put plainly: blockers of LEDGF/p75-dependent integrase strand transfer – biochemical, TR-FRET, high throughput, primary screen (AID 743269).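 Further: signal is the Cy5 over europium emission ratio at 671 and 618 nm; 0% = plate median of compound wells.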 The conditions noted are these: TR-FRET IN-LEDGF/p75 DNA integration, Eu/Cy5; at 3.7 µM; active compounds read high. (In TR-FRET formats the signal depends on donor and acceptor labels being close together.)
A word on the inhibition: it is the drop in the measured response relative to a control, in per cent. Consider `CN1CCN(C(=O)/C(=C\c2cccs2)NC(=O)c2cccs2)CC1`, for which the inhibition is -1.57% (inactive).
For `Cc1ccccc1NCC(=O)N/N=C\c1ccc([N+](=O)[O-])s1` the value was 19.6% (active); for `CCOC(=O)C(=O)N(Cc1ccccc1)c1ccccc1C(=O)Nc1cc(OC)ccc1OC`, 0.37% (inactive); for `CCOC(=O)c1cccc(NC(=O)CN(C)S(=O)(=O)c2ccc(-c3cocn3)s2)c1`, 2.14% (inactive).
Under `O=C(NCCc1c[nH]c2ccccc12)OCc1cn(-c2c(F)cccc2F)nn1` stands 4.42% (inactive).
In the case of `CCN(CC)CCOc1ccc2c(c1)C(=NNC(=O)c1ccccn1)c1cc(OCCN(CC)CC)ccc1-2`, the inhibition was 19.1% (active).
On to `CCOC(=O)c1c(C)oc2cc(Sc3ccccc3)c(O)c(O)c12`, for which the inhibition is 23.4% (active).
Regarding `O=C(CCl)NC1CCCCN(Cc2cccc(C(F)(F)F)c2)C1=O` (stereo unspecified), the inhibition was 0.3% (inactive).
Consider `CCOc1ccc(NC(=O)c2cccc3c2C(=O)N(CC2CCCO2)C3)cc1` (stereo unspecified), for which the inhibition is 0.61% (inactive).
Take `CC1(OC(=O)C2CCCC2)C(=O)C=C2C=C(c3ccc(C#N)cc3)OC=C2C1=O` (stereo unspecified): the inhibition is 13.4% (active).
For `Cc1cc(=O)[nH]c(SCC(=O)Nc2ccc(Cl)cc2C)n1` the value was 0.96% (inactive); for `CC(CCN1CCC(C(O)(c2ccccc2)c2ccccc2)CC1)Oc1ccc([N+](=O)[O-])cc1Cl` (stereo unspecified), 5.97% (inactive); for `COC(=O)[C@]12C[C@H](CC(=O)NCc3cccc4ccccc34)C(=O)N(CCc3ccc(OC)c(OC)c3)C1=C[C@H](C1CCCC1)O[C@@H]2C`, 3.8% (inactive).
Consider `O=C(Nc1c(-c2ccccc2)nc2c(Br)cc(Br)cn12)c1ccco1`, for which the inhibition was 1.6% (inactive).
Under `O=C(CSc1nc2ccccc2nc1N1CCCCC1)N1CCN(S(=O)(=O)c2cccc([N+](=O)[O-])c2)CC1` stands 7.35% (inactive); under `Cc1cccc(NC(=O)C[C@H]2CC[C@H]3[C@@H](COc4ccc(NC(=O)Nc5ccccc5)cc4C(=O)N3C)O2)c1`, 1.61% (inactive).
Regarding `O=C(Cc1coc2ccc3ccccc3c12)NCc1cccs1`, the inhibition is 0.4% (inactive).
Under `CN(C)c1ccc(N/C=C/C(=O)C(F)(F)F)cc1` stands 51% (active).
For the compound `C=CCN1[C@H](CC(C)C)COc2cccc(N3CCCC3)c2S1(=O)=O`, the inhibition is -3.3% (inactive).
As to `C=CCN1C(=O)[C@@H](CC(=O)NCC2CCCCC2)[C@]2(C(=O)OC)CCCCC=C12`, the inhibition is 0.59% (inactive).
Under `Cc1ccc(C)c(-c2nnc(NC(=O)CS(=O)(=O)c3ccccc3)o2)c1` stands -2.12% (inactive).
Turning to `O=C(CN1CCN(S(=O)(=O)c2cc(Cl)ccc2Cl)CC1)c1ccc(O)c(O)c1`, the inhibition was 50.6% (active).
For `Cc1cccc(C(=O)OC(C)CN2CCCC2)c1` (stereo unspecified), the inhibition was 1.96% (inactive).
For `COc1ccc(C2NC(=O)N(C)C(C)=C2[N+](=O)[O-])cc1` (stereo unspecified) the value was -0.24% (inactive); for `COCCCNC(=O)C[C@H]1C[C@@]2(C(=O)OC)C(=C[C@H](C(C)(C)C)O[C@@H]2C)N(Cc2ccc(Cl)cc2Cl)C1=O`, 2.76% (inactive).
For `COc1ccc(Cn2cc(CN3CCS(=O)(=O)N(Cc4ccc(-c5cccc(Cl)c5)cc4)C(C)C3=O)nn2)cc1` (stereo unspecified) the value was 79.8% (active); for `O=C(CO/N=C/c1ccccc1O)NNC(=O)c1ccccc1Cl`, 3.91% (inactive).
Under `CC(C)(C)OC(=O)NCc1cc(F)ccc1/C=C/S(=O)(=O)NCCc1ccccc1` stands 1.04% (inactive); under `CC(=O)NC(CC(=O)O)c1ccc(F)cc1` (stereo unspecified), -3.02% (inactive).
For `CSc1ccc(C=Nn2c(-c3ccc(F)cc3)n[nH]c2=S)cc1`, the inhibition is 1.18% (inactive).
With `Cc1cc(C(=O)N/N=C/c2ccc(O)c([N+](=O)[O-])c2)c(C)n1-c1ccc(F)cc1`, the inhibition is 18.1% (active).
Take `Cc1cc(SCC(=O)NCCN2C(=O)CSC2=O)nc2ccccc12`: the inhibition is 24.8% (active).
For `CCN(C(=O)COC(=O)CCC(=O)c1cccs1)C1CCCCC1` the value was 9.09% (inactive); for `O=C1CC[C@@]23CCCN2C(=O)CCC[C@H]3[C@H]1Cc1ccccc1`, -0.34% (inactive); for `C=C(C)C#CC(Cc1ccccc1)NCC1CC1` (stereo unspecified), -6.26% (inactive).
Under `CN1C(=O)c2cc(NS(C)(=O)=O)ccc2OC[C@@H]2O[C@@H](CC(=O)NCc3ccc(-c4ccccc4)cc3)CC[C@H]21` stands 0.81% (inactive); under `Cn1c(-c2ccc(F)cc2)cnc1SCC(=O)NNC(=O)Cc1ccccc1`, -1.96% (inactive); under `CCOC(=O)/C(C#N)=C\c1c(C)cc(C)c(COC(C)=O)c1C`, 15.8% (active).
With `CCCC(C(=O)OCCN(CC)CC)(c1ccccc1)c1ccccc1`, the inhibition was -3.9% (inactive).
`Cc1c(C(C)c2ccccc2O)[nH]c2ccccc12` (stereo unspecified): the inhibition was -2.27% (inactive).
With `O=C(O)C(CCc1ccccn1)c1ccccc1` (stereo unspecified), the inhibition is 0.2% (inactive).
For `CCOC(=O)N1CCN(C(=O)C[C@@H]2C(=O)N(CCc3ccc(Cl)cc3)C3=CCCC[C@]32C(=O)OCC)CC1` the value was -0.28% (inactive); for `COc1ccccc1C(=O)NC1CCCCN(C(C)C)C1=O` (stereo unspecified), -1.35% (inactive).
For `Nc1[nH]c(/C=C2/CCCCC2n2[nH]c(=O)n(-c3ccccc3)c2=O)c(Cc2ccccc2)[n+]1Cc1ccccc1` (stereo unspecified) the value was 3.55% (inactive); for `CC(C)Cn1c(N)c(C(=O)NCc2cccs2)c2nc3ccccc3nc21`, 23.8% (active).
As to `O=C(NCCCc1ccccc1)[C@H](Cc1ccccc1)NC1(C(=O)NCCc2c[nH]c3ccccc23)CCC1`, the inhibition was -0.75% (inactive).
Under `O=S1(=O)c2c(cccc2N2CC[C@H](O)C2)O[C@@H]2CCN1C2` stands 1.21% (inactive); under `CCCCNC(=O)C[C@H]1C(=O)N(Cc2ccc(OC)cc2)C2=CCCC[C@@]21C(=O)OCC`, -5.02% (inactive); under `C[C@@H]1COc2cccc(N3CCCC3)c2S(=O)(=O)N1C`, -1.59% (inactive).
Under `Cc1ccc(C(=O)N/C(=C/c2cccs2)C(=O)N2CCCCC2)cc1` stands 33% (active); under `CC(CCN1CCC(C(O)(c2ccccc2)c2ccccc2)CC1)Oc1ccc(Cl)cc1` (stereo unspecified), -0.76% (inactive); under `Cc1ccsc1/C=N/NC(=O)Cc1cc(=O)[nH][nH]1`, -1.18% (inactive).
Under `O=C(Nc1nc2ccc(Cl)cc2s1)c1cc(-c2ccc(Cl)cc2)nc2ccccc12` stands 6.18% (inactive); under `C[C@@H](NC(=O)c1ccccc1OCC(=O)Nc1ccc(I)cc1)C(=O)N(C)Cc1ccccc1`, -0.62% (inactive).
Take `CC(=O)Nc1ccc(NC(=O)CSc2nnc(COc3ccccc3C)n2CC2CCCO2)cc1` (stereo unspecified): the inhibition is -8.13% (inactive).
On to `CCCCCCN1CCS(=O)(=O)N(Cc2ccc(C(F)(F)F)cc2)C(C(=O)OC)C1` (stereo unspecified), for which the inhibition was -2.95% (inactive).
